In PubChem BioAssay (Tox21):
Records with an inconclusive call do not appear. Unmarked numbers belong to inactive results. The call rests on the fitted dose curve; in most records, active means well fitted activation curve with a large enough effect in the signal ratio in the repeat runs (not every such curve was filed as active); inconclusive means weak or mixed curves, or effect the other way; inactive means flat fitted curve, though single readings scatter; the % refers to the signal ratio.
On the % scale 0 is the no-effect control and ±100 the full control effect.

The molecules below were run against Estrogen receptor beta (Homo sapiens) (UniProt Q92731) (assay: qHTS assay to identify small molecule agonists of the estrogen receptor beta (ER-beta) signaling pathway (AID 1259377)). Conditions: ER-beta-UAS-bla HEK293T, beta-lactamase FRET ratio, 16 h; series mostly up to 92.4 µM; activation: at the top concentration.
Estrogen receptor beta (Homo sapiens), sequence (Q92731 whole entry, looked up): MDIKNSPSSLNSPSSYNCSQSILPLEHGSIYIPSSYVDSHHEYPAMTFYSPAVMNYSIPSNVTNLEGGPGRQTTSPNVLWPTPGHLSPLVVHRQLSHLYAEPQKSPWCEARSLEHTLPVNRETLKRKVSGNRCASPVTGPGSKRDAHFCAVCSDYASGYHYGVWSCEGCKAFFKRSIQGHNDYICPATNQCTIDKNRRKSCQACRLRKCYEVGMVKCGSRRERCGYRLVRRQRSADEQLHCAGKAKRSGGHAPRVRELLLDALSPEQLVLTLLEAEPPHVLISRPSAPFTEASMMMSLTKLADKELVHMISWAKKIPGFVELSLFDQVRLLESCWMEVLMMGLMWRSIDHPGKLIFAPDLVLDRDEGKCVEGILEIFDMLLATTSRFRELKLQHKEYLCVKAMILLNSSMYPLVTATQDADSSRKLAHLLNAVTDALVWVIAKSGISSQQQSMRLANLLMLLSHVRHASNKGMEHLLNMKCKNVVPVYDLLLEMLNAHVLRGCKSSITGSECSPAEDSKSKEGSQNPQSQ
From the text: U.S. Tox21 Program National Center for Advancing Translational Sciences [NCATS] NIH Chemical Genomics Center [NCGC] U.S. Environmental Protection Agency [EPA] National Institutes of Environmental Health Sciences [NIEHS] National Toxicology Program [NTP] U.S. Food and Drug Administration [FDA] Tox21 Assay Overview: Estrogen receptor (ER), a nuclear hormone receptor, plays an important role in development, metabolic homeostasis and reproduction. Two subtypes of ER, ER-alpha and ER-beta, have similar expression patterns with some uniqueness in both types. Endocrine disrupting chemicals (EDCs) and their interactions with steroid hormone receptors like ER causes disruption of normal endocrine function. To identify the compounds that activate ER signaling, an ER beta-UAS-bla GripTite cell line (Life technologies, Madison, WI, USA) containing a beta-lactamase reporter gene under the control of an Upstream Activator Sequence (UAS) was used to screen Tox21 10K compound library.
Tox21 Assay Protocol Summary: ER-beta-UAS-bla HEK293T cells were dispensed at 2,000 cells/5 uL of assay medium containing 2% charcoal stripped FBS per well into black wall/clear-bottom 1536-well plates using a Multidrop Combi (ThermoFisher Scientific, Waltham, MA) dispenser. After the assay plates were incubated at a 37C and 5% CO2 for 6 hr, 23 nL of compounds dissolved in DMSO, positive controls or DMSO only was transferred to the assay plate by a Pintool station (Kalypsys, San Diego, CA). The plates were incubated at 37C and 5% CO2 for 16 hr. Then 1 uL of LiveBLAzerTM B/G FRET substrate was added using a BioRAPTR FRD (Flying Reagent Dispenser, Aurora Discovery, San Diego, CA). After the plates were incubated at room temperature for 2 hours, fluorescence intensity was measured by an Envision plate reader (PerkinElmer, Shelton, CT).
With `Cc1nc(Nc2ncc(C(=O)Nc3c(C)cccc3Cl)s2)cc(N2CCN(CCO)CC2)n1` the “activation” value was -1.52% [at 42.5 µM].
For `CC(=O)Oc1ccc(C2(c3ccc(OC(C)=O)cc3)C(=O)Nc3ccccc32)cc1`, the “activation” value was -0.222% [at 42.5 µM].
For `CCCCCCS`, the “activation” value was -0.571%.
With `C[C@@H]1CC[C@H]2C(C)(C)[C@H]3C[C@@]12CC[C@@]3(C)O` the “activation” value was 1.75%.
In the case of `C=CC/C=C/C/C=C/C/C=C/C`, the “activation” value is reported as 5.86%.
For `CC(C)C(=O)OCc1ccccc1`, the “activation” value was -1.19%.
With `COC(=O)CC(C)CCC=C(C)C` (stereo not given) the “activation” value was -0.464%.
For `COc1ccc2sc(C(=O)Nc3nnn[nH]3)c(OC(C)C)c2c1`, the “activation” value was -10.5%.
With `COc1ccccc1OCCNCC(O)COc1cccc2[nH]c3ccccc3c12` (stereo not given) the “activation” value was 1.24% [at 42.5 µM].
`CCCCNc1c(C(=O)OCC)c(C)nc2c1cnn2CC` was tested, and the “activation” value was 0.641% [at 42.5 µM].
In the case of `O=C1c2c(O)ccc([N+](=O)[O-])c2C(=O)c2c([N+](=O)[O-])ccc(O)c21`, the “activation” value is reported as -5.25%.
`c1ccc2c(c1)CCC2` was tested, and the “activation” value was -2.41%.
In the case of `CC(C)(C)c1n[nH]c(=O)n(N)c1=O`, the “activation” value is reported as 8.1%.
For `CC1(C)COCN1`, the “activation” value was 5.73%.
`O=c1cccc[nH]1` was tested, and the “activation” value was 6.34%.
In the case of `CC(C)(c1cc(Br)c(OCCO)c(Br)c1)c1cc(Br)c(OCCO)c(Br)c1`, the “activation” value is reported as -6.43%.
In the case of `CCOC(OCC)C(=O)c1ccccc1`, the “activation” value is reported as 0.0541%.
In the case of `Cc1cc(Nc2ccc(O)cc2)ccc1N`, the “activation” value is reported as -4.04%.
`CCCCCCCCCCCCCOP(=O)(O)O` was tested, and the “activation” value was 6.79%.
In the case of `O=C(Nc1ccc(Cl)cc1)Nc1ccc(Cl)c(C(F)(F)F)c1`, the “activation” value is reported as 1.34% [at 42.5 µM].
With `CC(C)(C)c1cc(/C=C2\SC(=N)NC2=O)cc(C(C)(C)C)c1O` the “activation” value was -4.14%.
`CCc1c(Br)c(Br)c(Br)c(Br)c1Br` was tested, and the “activation” value was 0.091%.
With `C=CC(=O)OCC(O)COc1ccccc1` (stereo not given) the “activation” value was -3.68%.
`C=C(C)CCCC` was tested, and the “activation” value was -3.54%.
For `Cc1cc(=O)[nH]c(=O)[nH]1`, the “activation” value was -0.555%.
With `COc1ccccc1C=O` the “activation” value was 0.0356%.
For `c1cc2c3c(c1)ccc1cccc(c13)C2`, the “activation” value was -0.648%.
`CCCC(=O)OCC(COC(=O)CCC)OC(=O)CCC` was tested, and the “activation” value was 6.46%.
With `CC(C)CCOCCC(C)C` the “activation” value was -1.29%.
In the case of `CN(C)c1ccc(N=Nc2ccccc2C(=O)O)cc1`, the “activation” value is reported as -8.06%.
For `O=C1c2c(O)ccc(O)c2C(=O)c2c(NCCNCCO)ccc(NCCNCCO)c21`, the “activation” value was 0.32% [at 42.5 µM].
In the case of `CCOC(=O)CC(C)O` (stereo not given), the “activation” value is reported as 10.9%.
`CCN(CC)CCSC(=O)C(c1ccccc1)c1ccccc1` was tested, and the “activation” value was 4.86% [at 42.5 µM].
With `O=C1C=CC(=O)N1c1ccccc1` the “activation” value was -8.43%.
For `C=CC(=C)CCC=C(C)C`, the “activation” value was 6.1%.
`Brc1ccccn1` was tested, and the “activation” value was -0.348%.
`CC1(C)C(=O)N(CO)C(=O)N1CO` was tested, and the “activation” value was 0.663%.
For `CCCCCCCCCC(=O)N(C)C`, the “activation” value was -0.737%.
For `CC(C)=C1CC[C@@H](C)CC1=O`, the “activation” value was 10.4%.
`COC(=O)NCCC[Si](OC)(OC)OC` was tested, and the “activation” value was 0.128%.
